Source: PubChem BioAssay AID1159580 (chemical genetic matrix, 2015)
Screen size: about 5,500 compounds; about 2,000 (36%) were called active. Inconclusive results (about 18%) are left out. Rule as the data show it: active = normalized growth mostly below about 0.91 (no sharp cut-off); inconclusive = no clear call, values can overlap the other calls; inactive = mostly above about 0.92. Some of the results follow.

Assay: chemical genetic growth profiling, strain panel (AID 1159580);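 also: tested at 20 µM; growth read once vehicle control cultures reached saturation at 30 °C; 1 = growth at the plate median or of vehicle wells; lower values mean less growth of the strain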
Details: growth OD
[1] = S. cerevisiae deletion strains, locus YAL013W, strain DEP1, active compounds read low
[2] = S. cerevisiae deletion strains, locus YGR229C, strain SMI1, active compounds read low
[3] = S. cerevisiae deletion strains, locus YJR075W, strain HOC1, active compounds read low
[4] = S. cerevisiae deletion strains, locus YMR263W, strain SAP30, active compounds read low
[5] = S. cerevisiae deletion strains, locus YMR307W, strain GAS1, active compounds read low
[6] = S. cerevisiae deletion strains, locus YNL153C, strain GIM3, active compounds read low
[7] = S. cerevisiae deletion strains, locus YNL322C, strain KRE1, active compounds read low
[8] = S. cerevisiae deletion strains, locus YPL055C, strain LGE1, active compounds read low
[9] = S. cerevisiae deletion strains, locus YPL241C, strain CIN2, active compounds read low

Measured: normalized growth

C[C@H]1O[C@@H](n2cc(F)c(=O)[nH]c2=O)[C@H](O)[C@@H]1O
inactive: [1] 1.04 | S. cerevisiae deletion strains, locus YAL040C, strain CLN3, active compounds read low 1 | S. cerevisiae deletion strains, locus YCL061C, strain MRC1 (second series), active compounds read low 1.01 | S. cerevisiae deletion strains, locus YDR363W, strain ESC2, active compounds read low 1.02 | S. cerevisiae deletion strains, locus YER002W, strain NOP16, active compounds read low 1.04 | [2] 1.07 | [3] 1.01 | [4] 1.01 | [5] 1 | [6] 1.02 | S. cerevisiae deletion strains, locus YNL175C, strain NOP13, active compounds read low 1 | S. cerevisiae deletion strains, locus YNL197C, strain WHI3, active compounds read low 1 | S. cerevisiae deletion strains, locus YNL224C, strain SQS1, active compounds read low 0.984 | [7] 1.02 | S. cerevisiae deletion strains, locus YOR083W, strain WHI5 (second series), active compounds read low 1.01 | [8] 1.02 | [9] 1.01

C[C@H]1OC(n2cc(F)c(=O)[nH]c2=O)C(O)[C@@H]1O (stereo partly drawn)
inactive: [1] 1 | S. cerevisiae deletion strains, locus YBR021W, strain FUR4, active compounds read low 1 | S. cerevisiae deletion strains, locus YBR229C, strain ROT2, active compounds read low 1.01 | S. cerevisiae deletion strains, locus YCL029C, strain bik1, active compounds read low 0.973 | S. cerevisiae deletion strains, locus YDL035C, strain GPR1, active compounds read low 1 | S. cerevisiae deletion strains, locus YDL074C, strain BRE1, active compounds read low 1.02 | S. cerevisiae deletion strains, locus YDL101C, strain DUN1, active compounds read low 1 | S. cerevisiae deletion strains, locus YDL134C, strain PPH21, active compounds read low 1 | S. cerevisiae deletion strains, locus YDL185W, strain tfp1, active compounds read low 0.97 | S. cerevisiae deletion strains, locus YDL192W, strain arf1, active compounds read low 0.97 | S. cerevisiae deletion strains, locus YDR101C, strain arx1, active compounds read low 1 | S. cerevisiae deletion strains, locus YDR150W, strain NUM1, active compounds read low 0.982 | S. cerevisiae deletion strains, locus YDR162C, strain NBP2, active compounds read low 1.04 | S. cerevisiae deletion strains, locus YDR318W, strain mcm21, active compounds read low 0.973 | S. cerevisiae deletion strains, locus YDR388W, active compounds read low 0.986 | S. cerevisiae deletion strains, locus YDR502C, strain sam2, active compounds read low 1 | S. cerevisiae deletion strains, locus YEL061C, strain CIN8, active compounds read low 1 | S. cerevisiae deletion strains, locus YER110C, active compounds read low 0.948 | S. cerevisiae deletion strains, locus YER155C, strain BEM2, active compounds read low 0.995 | S. cerevisiae deletion strains, locus YER167W, strain BCK2, active compounds read low 0.989 | S. cerevisiae deletion strains, locus YGL078C, strain dbp3, active compounds read low 0.979 | S. cerevisiae deletion strains, locus YGL086W, strain mad1, active compounds read low 0.957 | S. cerevisiae deletion strains, locus YGL248W, strain PDE1, active compounds read low 1.01 | S. cerevisiae deletion strains, locus YGR078C, strain PAC10, active compounds read low 1.02 | S. cerevisiae deletion strains, locus YGR135W, strain pre9, active compounds read low 1 | [2] 1.03 | S. cerevisiae deletion strains, locus YGR252W, strain gcn5, active compounds read low 1.01 | S. cerevisiae deletion strains, locus YHR030C, strain SLT2, active compounds read low 0.996 | S. cerevisiae deletion strains, locus YHR079C, strain IRE1 (second series), active compounds read low 0.985 | S. cerevisiae deletion strains, locus YHR094C, strain hxt1, active compounds read low 0.968 | S. cerevisiae deletion strains, locus YHR129C, strain ARP1, active compounds read low 1 | S. cerevisiae deletion strains, locus YHR200W, strain rpn10, active compounds read low 0.969 | S. cerevisiae deletion strains, locus YIL066C, strain RNR3, active compounds read low 0.99 | S. cerevisiae deletion strains, locus YIL073C, strain SPO22, active compounds read low 0.894 | S. cerevisiae deletion strains, locus YIL125W, strain kgd1, active compounds read low 0.973 | S. cerevisiae deletion strains, locus YIR030C, strain dcg1, active compounds read low 0.982 | S. cerevisiae deletion strains, locus YJL095W, strain BCK1, active compounds read low 1.04 | S. cerevisiae deletion strains, locus YJL134W, strain LCB3, active compounds read low 1.01 | S. cerevisiae deletion strains, locus YJL168C, strain set2, active compounds read low 0.993 | S. cerevisiae deletion strains, locus YJL187C, strain SWE1 (second series), active compounds read low 1.01 | S. cerevisiae deletion strains, locus YJR043C, strain POL32, active compounds read low 0.993 | [3] 1.01 | S. cerevisiae deletion strains, locus YKL009W, strain mrt4, active compounds read low 0.959 | S. cerevisiae deletion strains, locus YKL068W, active compounds read low 0.98 | S. cerevisiae deletion strains, locus YKL085W, strain MDH1 (second series), active compounds read low 0.981 | S. cerevisiae deletion strains, locus YKL085W, strain MDH1, active compounds read low 0.981 | S. cerevisiae deletion strains, locus YKL190W, strain CNB1, active compounds read low 1 | S. cerevisiae deletion strains, locus YKR001C, strain vps1, active compounds read low 0.966 | S. cerevisiae deletion strains, locus YLR039C, strain RIC1, active compounds read low 0.994 | S. cerevisiae deletion strains, locus YLR058C, strain SHM2, active compounds read low 0.993 | S. cerevisiae deletion strains, locus YLR102C, strain apc9, active compounds read low 0.983 | S. cerevisiae deletion strains, locus YLR262C, strain YPT6, active compounds read low 1 | S. cerevisiae deletion strains, locus YLR268W, strain sec22, active compounds read low 0.995 | S. cerevisiae deletion strains, locus YLR330W, strain CHS5, active compounds read low 0.994 | S. cerevisiae deletion strains, locus YLR342W, strain FKS1 (second series), active compounds read low 0.991 | S. cerevisiae deletion strains, locus YLR371W, strain rom2, active compounds read low 0.961 | S. cerevisiae deletion strains, locus YLR418C, strain cdc73, active compounds read low 1.05 | S. cerevisiae deletion strains, locus YML016C, strain PPZ1, active compounds read low 1 | S. cerevisiae deletion strains, locus YML032C, strain rad52, active compounds read low 0.951 | S. cerevisiae deletion strains, locus YML124C, strain tub3, active compounds read low 0.974 | S. cerevisiae deletion strains, locus YMR078C, strain ctf18, active compounds read low 0.945 | S. cerevisiae deletion strains, locus YMR223W, strain ubp8, active compounds read low 0.975 | [4] 1.02 | [5] 0.977 | S. cerevisiae deletion strains, locus YNL067W, strain RPL9B, active compounds read low 1.02 | S. cerevisiae deletion strains, locus YNL128W, strain TEP1, active compounds read low 1.01 | [6] 1.02 | S. cerevisiae deletion strains, locus YNL233W, strain BNI4, active compounds read low 1.02 | S. cerevisiae deletion strains, locus YNL250W, strain rad50, active compounds read low 0.984 | S. cerevisiae deletion strains, locus YNL271C, strain bni1, active compounds read low 0.988 | S. cerevisiae deletion strains, locus YNL298W, strain CLA4, active compounds read low 0.963 | S. cerevisiae deletion strains, locus YNL307C, strain MCK1, active compounds read low 0.967 | [7] 0.998 | S. cerevisiae deletion strains, locus YNR052C, strain pop2, active compounds read low 0.958 | S. cerevisiae deletion strains, locus YOL006C, strain TOP1, active compounds read low 1.03 | S. cerevisiae deletion strains, locus YOL012C, strain htz1 1.08 | S. cerevisiae deletion strains, locus YOL147C, strain pex11, active compounds read low 0.982 | S. cerevisiae deletion strains, locus YOR061W, strain CKA2, active compounds read low 1.01 | S. cerevisiae deletion strains, locus YOR069W, strain VPS5, active compounds read low 1 | S. cerevisiae deletion strains, locus YOR136W, strain idh2, active compounds read low 0.983 | S. cerevisiae deletion strains, locus YOR144C, strain elg1, active compounds read low 0.965 | S. cerevisiae deletion strains, locus YOR184W, strain ser1, active compounds read low 0.921 | S. cerevisiae deletion strains, locus YOR316C, strain cot1, active compounds read low 0.974 | [8] 1.02 | [9] 0.996 | S. cerevisiae deletion strains, locus YPR119W, strain clb2, active compounds read low 0.985 | S. cerevisiae deletion strains, locus YPR141C, strain kar3, active compounds read low 0.974 | S. cerevisiae deletion strains, locus YPR163C, strain tif3, active compounds read low 0.964 | S. cerevisiae deletion strains, locus YPR167C, strain met16, active compounds read low 0.988 | S. cerevisiae deletion strains, strain wtn01, active compounds read low 0.994 | S. cerevisiae strains, strain wild type, active compounds read low 1
